Assay results taken from PubChem BioAssay (Tox21).
Values joined by “and” are separate entries in the source; they are usually repeats but may differ in a detail not shown here. Equal entries are not always repeated. Inconclusive results are not listed. Where a call stands in place of a potency, no number is given. Some structures have more than one record in an assay (separate samples or runs), and their calls can disagree. Active and inactive are the calls of the source. The call rests on the fitted dose curve; in most records, active means well fitted curve in the direction sought with a large enough effect in the repeat runs; inconclusive means weak or mixed curves; inactive means no such curve, though single readings can be large; an effect the other way counts as inactive or inconclusive.

Key:
[1] = Caspase-3/7 induction in HepG2 cells by small molecules, qHTS assay (AID 1346978); further: nearly all actives have a fitted effect of over 15% in size; further: potency means the concentration at half of the fitted maximal effect
Outline: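 Wild-type HepG2 cells, 2,000/well, settled 5 hr at 37 C and 5% CO2, then compound-treated for 17 hr; caspase-3/7 activity read by luminescent Caspase-Glo 3/7 after 30 min at room temperature.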

[2] = Caspase-3/7 induction in HepG2 cells by small molecules, qHTS cell viability counter screen (AID 1346981); further: nearly all actives have a fitted effect of over 30% in size; further: potency means the concentration at half of the fitted maximal effect
Outline: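 CellTiter-Fluor fluorescence measured viability in the same wells used for Caspase-Glo 3/7. HepG2 (wild type) at 2,000 cells/well were pre-incubated 5 hr, dosed, and given reagent at 16 hr, with 1 hr further at 37C.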

[3] = target: Nuclear receptor subfamily 1 group I member 2 (Homo sapiens) (UniProt O75469); assay: Human pregnane X receptor (PXR) small molecule agonists, qHTS assay (AID 1346982); further: nearly all actives have a fitted effect of over 35% in size; further: potency means the concentration at half of the fitted maximal effect
Outline: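 Agonist mode: luminescence from ONE-Glo after 24 h compound exposure at 37C in HepG2 cells carrying hPXR-responsive CYP3A4 luciferase, plated in charcoal-stripped serum medium 5 h beforehand.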

[4] = target: Cytochrome P450 2D6 (Homo sapiens) (UniProt P10635); assay: Cytochrome P450 Family 2 Subfamily D Member 6 (CYP2D6) small molecule antagonists: luciferase reporter qHTS assay (AID 1671196); further: nearly all actives have a fitted effect of over 50% in size; further: potency means the concentration at half of the fitted maximal effect
Outline: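 CYP2D6 activity was followed as luminescence from its luciferin product after a 1 h NADPH-driven reaction at room temperature. Enzyme-substrate mix and compound were pre-incubated for 10 min, and the signal was read 20 min after adding detection reagent.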

[5] = target: Cytochrome P450 2C9 (Homo sapiens) (UniProt P11712); assay: Cytochrome P450 Family 2 Subfamily C Member 9 (CYP2C9) small molecule antagonists: luciferase reporter qHTS assay (AID 1671198); further: nearly all actives have a fitted effect of over 50% in size; further: potency means the concentration at half of the fitted maximal effect
Outline: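 P450-Glo proluciferin substrate with CYP2C9 enzyme; 10 min RT preincubation, then NADPH regeneration 1 h at 37C; luciferin detection reagent 20 min RT, luminescence in relative luminescence units.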

[6] = target: Cytochrome P450 1A2 (Homo sapiens) (UniProt P05177); assay: Cytochrome P450 Family 1 Subfamily A Member 2 (CYP1A2) small molecule antagonists: luciferase reporter qHTS assay (AID 1671199); further: nearly all actives have a fitted effect of over 50% in size; further: potency means the concentration at half of the fitted maximal effect
Outline: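 Luminescence from luciferin formed by CYP1A2 from a proluciferin substrate, read 20 min after detection reagent. Compound was pre-incubated 10 min with enzyme-substrate, and reaction started with NADPH regeneration solution for 1 h at room temperature; furafylline control.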

[7] = target: Voltage-gated inwardly rectifying potassium channel KCNH2 (Homo sapiens) (UniProt Q12809); assay: Human Ether-a-go-go-Related Gene (hERG) channel small molecule antagonists: fluorescence cell-based qHTS assay (AID 1671200); further: nearly all actives have a fitted effect of over 50% in size; further: potency means the concentration at half of the fitted maximal effect
Outline: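 Cell line hERG-U2OS; dye FluxOR II, 1 h RT dark; Tl+ stimulus; ex 480/em 540 nm, read each second for 2 min.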

[8] = target: Cytochrome P450 3A4 (Homo sapiens) (UniProt P08684); assay: Cytochrome P450 Family 3 Subfamily A Member 4 (CYP3A4) small molecule antagonists: luciferase reporter qHTS assay (AID 1671201); further: nearly all actives have a fitted effect of over 50% in size; further: potency means the concentration at half of the fitted maximal effect
Outline: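 Room-temperature assay throughout: 10 min compound–enzyme/substrate preincubation, 1 h reaction after NADPH regeneration solution, 20 min detection. Luciferin formed from proluciferin substrate is quantified by luminescence.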

[9] = Caspase-3/7 induction in CHO-K1 cells by small molecules, qHTS cell viability counter screen (AID 1346979); further: nearly all actives have a fitted effect of over 35% in size; further: potency means the concentration at half of the fitted maximal effect
Outline: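 Multiplexed with Caspase-Glo 3/7 in CHO-K1 cells, this counter screen added CellTiter-Fluor after 16hr of compound exposure and recorded fluorescence 1hr later.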

[10] = Caspase-3/7 induction in CHO-K1 cells by small molecules, qHTS assay (AID 1346980); further: nearly all actives have a fitted effect of over 15% in size
Outline: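 Wild-type CHO-K1 cells exposed to compounds for 17hr at 37 C, 5% CO2. Caspase-3/7 activity then measured by Caspase-Glo 3/7 luminescence after 30min at room temperature.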

[11] = target: Cytochrome P450 2C19 (Homo sapiens) (UniProt P33261); assay: Cytochrome P450 Family 2 Subfamily C Member 19 (CYP2C19) small molecule antagonists: luciferase reporter qHTS assay (AID 1671197); further: nearly all actives have a fitted effect of over 65% in size; further: potency means the concentration at half of the fitted maximal effect
Outline: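 Inhibition of CYP2C19 was scored from loss of luminescence in a P450-Glo proluciferin substrate assay, NADPH-started and run 1 h at 37C, with ketoconazole as positive control.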

[12] = target: Nuclear receptor subfamily 1 group I member 2 (Rattus norvegicus) (UniProt Q9R1A7); assay: Rat pregnane X receptor (rPXR) activation by small molecules, qHTS assay (AID 1346983); settings: rPXR luciferase reporter cells, One-Glo luminescence, 24 h; stronger effect = higher value; further: nearly all actives have a fitted effect of over 20% in size
Outline: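 Cell-based rPXR activation assay: rPXR cells, 2,000 per well, rested 5hr at 37 C, then exposed to compounds in DMSO for 24 hr at 37 C. Luciferase activity read by One-Glo luminescence after 30 min at room temperature.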

[13] = target: Nuclear receptor subfamily 1 group I member 2 (Homo sapiens) (UniProt O75469); assay: CYP3A4 induction through human pregnane X receptor (PXR) by small molecules, qHTS assay (AID 1346984); further: nearly all actives have a fitted effect of over 40% in size; further: potency means the concentration at half of the fitted maximal effect
Outline: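 Read-out is luminescence after One-Glo addition, following a 3 hr, 37C incubation with Luciferin-IPA CYP3A4 substrate (3uM final). Before that, compounds were on DPX-2 cells (HepG2 co-transfected with PXR element plus CYP3A4-promoter luciferase) for 24 hr at 37C.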

[14] = target: Nuclear receptor subfamily 1 group I member 2 (Homo sapiens) (UniProt O75469); assay: Human pregnane X receptor (PXR) activation by small molecules, qHTS assay (AID 1346985); further: potency means the concentration at half of the fitted maximal effect; nearly all actives have a fitted effect of over 40% in size
Outline: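 DPX-2 cells (HepG2 co-transfected with a PXR response element and a CYP3A4-promoter luciferase construct) were seeded at 2,000 per well, rested 5 hr at 37C, then exposed to DMSO-dissolved compounds for 24 hr. Activation was read as luciferase luminescence.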

Sequence of Nuclear receptor subfamily 1 group I member 2 (Rattus norvegicus) (Q9R1A7 whole entry, looked up): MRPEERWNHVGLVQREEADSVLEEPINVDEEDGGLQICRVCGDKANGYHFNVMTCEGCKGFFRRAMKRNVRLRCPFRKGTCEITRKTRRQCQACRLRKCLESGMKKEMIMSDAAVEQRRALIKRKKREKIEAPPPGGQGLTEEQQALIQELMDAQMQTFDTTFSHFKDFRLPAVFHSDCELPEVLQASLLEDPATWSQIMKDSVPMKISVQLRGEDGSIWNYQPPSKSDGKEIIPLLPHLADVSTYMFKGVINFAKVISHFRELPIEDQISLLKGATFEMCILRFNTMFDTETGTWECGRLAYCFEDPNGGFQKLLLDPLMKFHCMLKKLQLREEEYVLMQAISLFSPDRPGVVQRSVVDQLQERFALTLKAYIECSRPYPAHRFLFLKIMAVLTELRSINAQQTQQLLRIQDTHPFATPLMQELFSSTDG
Sequence of Cytochrome P450 1A2 (Homo sapiens) (P05177 whole entry, looked up): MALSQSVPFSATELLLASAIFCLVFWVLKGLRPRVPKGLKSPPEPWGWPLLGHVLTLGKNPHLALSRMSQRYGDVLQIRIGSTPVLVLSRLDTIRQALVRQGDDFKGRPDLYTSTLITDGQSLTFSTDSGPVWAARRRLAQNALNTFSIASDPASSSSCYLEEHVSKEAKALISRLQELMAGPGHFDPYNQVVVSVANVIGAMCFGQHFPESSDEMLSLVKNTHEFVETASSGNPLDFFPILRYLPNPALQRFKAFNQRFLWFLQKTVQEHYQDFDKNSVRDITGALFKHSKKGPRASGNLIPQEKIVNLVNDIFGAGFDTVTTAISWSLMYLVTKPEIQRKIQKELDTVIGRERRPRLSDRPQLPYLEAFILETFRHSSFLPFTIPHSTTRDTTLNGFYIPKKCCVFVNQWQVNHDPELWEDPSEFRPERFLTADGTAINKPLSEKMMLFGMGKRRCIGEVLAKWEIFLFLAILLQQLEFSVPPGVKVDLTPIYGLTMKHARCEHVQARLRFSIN
Sequence of Cytochrome P450 3A4 (Homo sapiens) (P08684 whole entry, looked up): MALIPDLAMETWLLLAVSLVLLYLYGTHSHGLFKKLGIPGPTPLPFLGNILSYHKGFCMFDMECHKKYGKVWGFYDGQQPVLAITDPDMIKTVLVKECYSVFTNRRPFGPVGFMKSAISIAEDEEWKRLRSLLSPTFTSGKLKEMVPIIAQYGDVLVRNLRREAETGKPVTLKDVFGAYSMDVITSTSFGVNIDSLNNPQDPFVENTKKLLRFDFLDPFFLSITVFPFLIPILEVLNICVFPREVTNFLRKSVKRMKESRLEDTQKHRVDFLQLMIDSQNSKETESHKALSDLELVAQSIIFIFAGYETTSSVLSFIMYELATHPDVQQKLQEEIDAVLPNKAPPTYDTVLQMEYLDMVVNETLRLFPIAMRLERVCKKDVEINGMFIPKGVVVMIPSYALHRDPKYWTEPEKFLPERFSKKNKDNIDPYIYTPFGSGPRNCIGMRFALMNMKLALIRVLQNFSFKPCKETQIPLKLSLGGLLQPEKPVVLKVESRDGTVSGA
Sequence of Cytochrome P450 2C19 (Homo sapiens) (P33261 whole entry, looked up): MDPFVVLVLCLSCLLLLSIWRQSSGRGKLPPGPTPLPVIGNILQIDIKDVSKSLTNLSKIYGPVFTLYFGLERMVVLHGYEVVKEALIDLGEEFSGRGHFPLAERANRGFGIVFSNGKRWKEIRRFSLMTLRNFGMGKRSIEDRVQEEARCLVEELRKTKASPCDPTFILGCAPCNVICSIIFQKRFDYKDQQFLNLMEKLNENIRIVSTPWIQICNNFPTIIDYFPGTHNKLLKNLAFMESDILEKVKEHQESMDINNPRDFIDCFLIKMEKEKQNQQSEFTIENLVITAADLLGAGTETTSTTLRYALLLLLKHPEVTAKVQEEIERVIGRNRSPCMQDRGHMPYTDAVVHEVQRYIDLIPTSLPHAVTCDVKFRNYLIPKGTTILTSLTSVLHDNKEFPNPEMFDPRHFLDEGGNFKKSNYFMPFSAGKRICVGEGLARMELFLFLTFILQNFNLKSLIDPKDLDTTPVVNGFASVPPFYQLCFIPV
Sequence of Cytochrome P450 2C9 (Homo sapiens) (P11712 whole entry, looked up): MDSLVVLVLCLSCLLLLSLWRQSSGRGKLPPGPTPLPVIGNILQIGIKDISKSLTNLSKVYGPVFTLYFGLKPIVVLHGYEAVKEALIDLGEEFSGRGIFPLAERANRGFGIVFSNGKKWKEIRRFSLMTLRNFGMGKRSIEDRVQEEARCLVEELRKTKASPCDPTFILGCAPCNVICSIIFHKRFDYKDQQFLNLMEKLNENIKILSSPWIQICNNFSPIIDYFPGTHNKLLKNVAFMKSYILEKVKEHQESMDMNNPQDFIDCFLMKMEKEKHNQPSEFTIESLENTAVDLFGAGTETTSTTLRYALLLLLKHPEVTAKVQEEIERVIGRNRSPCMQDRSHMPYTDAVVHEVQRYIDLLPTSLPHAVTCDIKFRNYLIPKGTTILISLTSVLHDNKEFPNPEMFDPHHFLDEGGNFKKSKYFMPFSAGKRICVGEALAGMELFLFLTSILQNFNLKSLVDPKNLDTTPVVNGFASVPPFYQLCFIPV
Sequence of Voltage-gated inwardly rectifying potassium channel KCNH2 (Homo sapiens) (Q12809 whole entry, looked up): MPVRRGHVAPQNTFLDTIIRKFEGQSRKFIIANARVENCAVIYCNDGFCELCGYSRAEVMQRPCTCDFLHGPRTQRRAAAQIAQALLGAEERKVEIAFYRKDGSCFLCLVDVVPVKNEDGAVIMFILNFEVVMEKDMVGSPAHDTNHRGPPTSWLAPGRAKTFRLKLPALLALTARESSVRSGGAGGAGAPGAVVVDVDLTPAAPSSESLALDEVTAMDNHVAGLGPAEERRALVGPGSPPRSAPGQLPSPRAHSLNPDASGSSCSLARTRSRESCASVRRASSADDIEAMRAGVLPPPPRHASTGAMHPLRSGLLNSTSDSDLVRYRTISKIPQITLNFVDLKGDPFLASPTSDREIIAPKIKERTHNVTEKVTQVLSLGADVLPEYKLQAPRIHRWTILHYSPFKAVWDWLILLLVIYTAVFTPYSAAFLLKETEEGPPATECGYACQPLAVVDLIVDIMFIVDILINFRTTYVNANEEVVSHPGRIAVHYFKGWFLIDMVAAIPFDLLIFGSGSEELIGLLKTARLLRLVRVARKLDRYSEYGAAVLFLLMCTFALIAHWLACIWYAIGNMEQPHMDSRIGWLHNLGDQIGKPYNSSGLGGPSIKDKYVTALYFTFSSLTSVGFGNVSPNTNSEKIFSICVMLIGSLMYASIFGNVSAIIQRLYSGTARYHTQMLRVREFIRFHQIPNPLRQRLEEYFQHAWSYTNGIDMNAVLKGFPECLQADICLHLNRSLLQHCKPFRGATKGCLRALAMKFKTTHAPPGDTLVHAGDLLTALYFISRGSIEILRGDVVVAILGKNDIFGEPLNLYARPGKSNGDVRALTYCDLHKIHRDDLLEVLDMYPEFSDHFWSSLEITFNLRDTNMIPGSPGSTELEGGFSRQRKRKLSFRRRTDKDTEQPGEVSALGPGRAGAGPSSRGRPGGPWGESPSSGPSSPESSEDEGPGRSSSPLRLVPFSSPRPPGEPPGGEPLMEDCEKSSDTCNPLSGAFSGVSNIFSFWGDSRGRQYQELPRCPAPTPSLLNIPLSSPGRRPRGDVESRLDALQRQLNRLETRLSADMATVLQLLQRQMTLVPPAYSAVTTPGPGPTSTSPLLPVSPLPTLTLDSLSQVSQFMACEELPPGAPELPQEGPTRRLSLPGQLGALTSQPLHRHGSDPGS
Sequence of Nuclear receptor subfamily 1 group I member 2 (Homo sapiens) (O75469 whole entry, looked up): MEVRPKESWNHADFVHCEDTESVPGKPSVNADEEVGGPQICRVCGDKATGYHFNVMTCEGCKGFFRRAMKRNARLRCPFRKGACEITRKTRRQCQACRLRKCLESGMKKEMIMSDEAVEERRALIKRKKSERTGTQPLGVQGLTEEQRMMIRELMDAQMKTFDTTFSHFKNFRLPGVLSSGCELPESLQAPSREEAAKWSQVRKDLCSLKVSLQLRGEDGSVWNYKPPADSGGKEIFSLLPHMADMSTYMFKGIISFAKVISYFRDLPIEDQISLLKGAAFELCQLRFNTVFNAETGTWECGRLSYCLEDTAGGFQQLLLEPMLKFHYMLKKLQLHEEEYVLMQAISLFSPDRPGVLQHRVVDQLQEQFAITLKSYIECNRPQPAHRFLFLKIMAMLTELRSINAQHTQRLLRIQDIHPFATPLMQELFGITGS
Sequence of Cytochrome P450 2D6 (Homo sapiens) (P10635 whole entry, looked up): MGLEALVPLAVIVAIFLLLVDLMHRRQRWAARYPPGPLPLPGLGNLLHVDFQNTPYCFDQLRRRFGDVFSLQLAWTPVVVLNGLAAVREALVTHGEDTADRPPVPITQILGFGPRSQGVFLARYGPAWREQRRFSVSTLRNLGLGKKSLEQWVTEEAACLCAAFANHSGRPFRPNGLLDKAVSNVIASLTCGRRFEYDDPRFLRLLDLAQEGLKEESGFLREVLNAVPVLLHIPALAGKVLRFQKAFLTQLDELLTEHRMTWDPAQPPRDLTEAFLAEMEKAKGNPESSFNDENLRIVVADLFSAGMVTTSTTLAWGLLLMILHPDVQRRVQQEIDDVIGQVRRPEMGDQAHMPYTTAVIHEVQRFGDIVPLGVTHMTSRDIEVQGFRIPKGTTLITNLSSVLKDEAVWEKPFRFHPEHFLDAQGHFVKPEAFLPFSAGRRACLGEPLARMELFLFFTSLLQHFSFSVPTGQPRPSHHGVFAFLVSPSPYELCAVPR

Question: Which Potency [1] does the source give for CCOc1ccc2c(c1)C(C)=CC(C)(C)N2 here?
Answer: inactive

Question: And the Potency [2]?
Answer: inactive

Question: And the Potency [3]?
Answer: 60.8 µM (active) and 54.5 µM (active)

Question: What about the Potency [4] of the same compound?
Answer: 11.2 µM (active) and 10 µM (active)

Question: And the Potency [5]?
Answer: 7.93 µM (active) and 5.64 µM (active)

Question: What about the Potency [6] of the same compound?
Answer: 39.7 µM (active) and 31.7 µM (active)

Question: What about the Potency [7] of the same compound?
Answer: inactive

Question: What about the Potency [8] of the same compound?
Answer: 12.6 µM (active) and 17.8 µM (active)

Question: With NC12CC3CC(CC(C3)C1)C2 as the compound, how does the Potency [1] read?
Answer: inactive

Question: What about the Potency [9] of the same compound?
Answer: inactive

Question: What about the Potency [10] of the same compound?
Answer: inactive

Question: What about the Potency [7] of the same compound?
Answer: inactive

Question: For O=C(O)CCc1ccccc1, which Potency [1] is on record?
Answer: inactive

Question: What about the Potency [9] of the same compound?
Answer: inactive

Question: And the Potency [10]?
Answer: inactive

Question: What about the Potency [3] of the same compound?
Answer: inactive

Question: And the Potency [4]?
Answer: inactive

Question: And the Potency [11]?
Answer: inactive

Question: And the Potency [5]?
Answer: inactive

Question: What about the Potency [6] of the same compound?
Answer: inactive

Question: What about the Potency [7] of the same compound?
Answer: inactive

Question: What about the Potency [8] of the same compound?
Answer: inactive

Question: Which results are given for CC[C@]1(O)C[C@@H]2CN(CCc3c([nH]c4ccccc34)[C@@](C(=O)OC)(c3cc4c(cc3OC)N(C)[C@H]3[C@@](O)(C(=O)OC)[C@H](OC(C)=O)[C@]5(CC)C=CCN6CC[C@]43[C@@H]65)C2)C1?
Answer: Potency [1]: inactive; Potency [9]: 1.33 µM (active) and 119 nM (active); Potency [10]: inactive; Potency [7]: inactive

Question: With C=CC(=O)OCCCCCCOC(=O)C=C as the compound, how does the Potency [1] read?
Answer: inactive

Question: What about the Potency [9] of the same compound?
Answer: 43.8 µM (active) and 43.3 µM (active)

Question: And the Potency [3]?
Answer: inactive

Question: And the Potency [4]?
Answer: inactive

Question: What about the Potency [11] of the same compound?
Answer: 39.9 µM (active)

Question: What about the Potency [5] of the same compound?
Answer: 64.1 µM (active) and 56.4 µM (active)

Question: And the Potency [6]?
Answer: 28.6 µM (active) and 31.7 µM (active)

Question: And the Potency [7]?
Answer: inactive

Question: With CC1=CC(=O)c2ccccc2C1=O as the compound, how does the Potency [1] read?
Answer: inactive

Question: And the Potency [9]?
Answer: 24.3 µM (active) and 21.1 µM (active)

Question: And the Potency [10]?
Answer: inactive

Question: And the Potency [4]?
Answer: 31.7 µM (active)

Question: And the Potency [11]?
Answer: 14.2 µM (active) and 15.5 µM (active)

Question: What about the Potency [5] of the same compound?
Answer: 22.4 µM (active) and 13.8 µM (active)

Question: And the Potency [6]?
Answer: 1.78 µM (active) and 2.75 µM (active)

Question: And the Potency [7]?
Answer: 3.89 µM (active) and 7.56 µM (active)

Question: What does the source list for O=C1OC2(c3ccc(O)cc3Oc3cc(O)ccc32)c2ccccc21?
Answer: Potency [1]: inactive; Potency [10]: inactive; Potency [3]: 21.7 µM (active) and inactive; max activation [12]: 0.287% (inactive); Potency [13]: 14.1 µM (active); Potency [4]: inactive; Potency [11]: 20 µM (active) and 4.9 µM (active); Potency [5]: 11.2 µM (active); Potency [6]: inactive; Potency [7]: 15.5 µM (active) and inactive

Question: With CC(C)C(=O)c1c(C(C)C)nn2ccccc12 as the compound, how does the Potency [1] read?
Answer: inactive

Question: And the Potency [9]?
Answer: inactive

Question: And the Potency [10]?
Answer: inactive

Question: What about the Potency [3] of the same compound?
Answer: 26.6 µM (active)

Question: What about the Potency [4] of the same compound?
Answer: inactive

Question: What about the Potency [11] of the same compound?
Answer: inactive

Question: And the Potency [5]?
Answer: inactive

Question: And the Potency [6]?
Answer: 2.57 µM (active)

Question: What about the Potency [7] of the same compound?
Answer: inactive

Question: And the Potency [8]?
Answer: inactive

Question: Which results are given for CC(C)(O)CCC(C)(C)O?
Answer: Potency [1]: inactive; Potency [9]: inactive; Potency [10]: inactive; Potency [3]: inactive; Potency [4]: inactive; Potency [11]: inactive; Potency [5]: inactive; Potency [6]: inactive; Potency [7]: inactive; Potency [8]: inactive

Question: What does the source list for Oc1c(Cl)cc(Cl)c(Cl)c1Cc1c(O)c(Cl)cc(Cl)c1Cl?
Answer: Potency [1]: inactive; Potency [9]: 6.09 µM (active) and 15.4 µM (active) and 8.41 µM (active); Potency [10]: inactive; max activation [12]: -22.6% (inactive); Potency [4]: inactive; Potency [11]: 70.8 µM (active) and 79.6 µM (active) and inactive; Potency [5]: 2 µM (active) and 3.56 µM (active) and 1.74 µM (active); Potency [6]: inactive; Potency [7]: inactive; Potency [8]: inactive

Question: For Cc1cc(C(C)(C)C)c(O)c(C(C)(C)C)c1, which Potency [1] is on record?
Answer: inactive

Question: What about the Potency [9] of the same compound?
Answer: inactive

Question: What about the Potency [10] of the same compound?
Answer: inactive

Question: What about the Potency [3] of the same compound?
Answer: inactive

Question: And the Potency [4]?
Answer: inactive

Question: What about the Potency [11] of the same compound?
Answer: inactive

Question: What about the Potency [5] of the same compound?
Answer: 35.7 µM (active) and inactive

Question: And the Potency [6]?
Answer: inactive

Question: What about the Potency [7] of the same compound?
Answer: inactive

Question: What about the Potency [8] of the same compound?
Answer: inactive

Question: For CCCCC/C=C/CC1CC(=O)OC1=O (stereo unspecified), which Potency [1] is on record?
Answer: inactive

Question: What about the Potency [10] of the same compound?
Answer: inactive

Question: And the Potency [2]?
Answer: inactive

Question: What about the Potency [3] of the same compound?
Answer: inactive

Question: What about the Potency [4] of the same compound?
Answer: inactive

Question: What about the Potency [5] of the same compound?
Answer: inactive

Question: And the Potency [6]?
Answer: 28.3 µM (active)

Question: What about the Potency [7] of the same compound?
Answer: inactive

Question: What about the Potency [8] of the same compound?
Answer: inactive

Question: With CNCCC(Oc1ccc(C(F)(F)F)cc1)c1ccccc1 (stereo unspecified) as the compound, how does the Potency [1] read?
Answer: 26.9 µM (active)

Question: And the Potency [9]?
Answer: 67.7 µM (active) and 29.8 µM (active)

Question: What about the Potency [2] of the same compound?
Answer: 60.3 µM (active)

Question: Which Potency [9] does the source give for CCN(CC)CCOc1ccc(/C(=C(\Cl)c2ccccc2)c2ccccc2)cc1 here?
Answer: 55.6 µM (active)

Question: Which results are given for CN(C)c1ccc2nc3ccc(=[N+](C)C)cc-3sc2c1?
Answer: Potency [9]: 5.87 µM (active) and 24.3 µM (active) and 5.96 µM (active); Potency [10]: inactive; Potency [3]: inactive; max activation [12]: -8.38% (inactive); Potency [13]: inactive; Potency [14]: 3.16 µM (active); Potency [7]: inactive

Question: For COc1ccc(CCN(C)CCCC(C#N)(c2ccc(OC)c(OC)c2)C(C)C)cc1OC (stereo unspecified), which Potency [4] is on record?
Answer: inactive

Question: And the Potency [11]?
Answer: inactive

Question: What about the Potency [5] of the same compound?
Answer: inactive

Question: What about the Potency [6] of the same compound?
Answer: inactive
